PubChem BioAssay (NCATS)
Where “and” joins values, the source holds several entries; their conditions need not be identical. Equal entries are not always repeated. Records with an inconclusive call do not appear. Calls of active or inactive are those of the source. Unless noted, calls come from the whole dose curve; as a rule, active = well fitted curve in the direction sought with a large enough effect; inconclusive = small, poorly fitted or top-dose-only effect, or another doubt; inactive = no such curve, though single readings can be large; an effect the other way counts as inactive or inconclusive.

Tests used:
[1] = Cell Viability - Hek293 (AID 427;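 active = compounds whose dose-response curve shows a full or clear partial loss of cell viability, called from curve shape rather than a numeric limit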;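 note: potency is the fitted concentration of half-maximal effect; cells exposed to compound for 40 hours at 37 °C before reading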); conditions: qHTS
In short: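 qHTS, human embryonic kidney (adenovirus-transformed) cells; 40 hr cpd, 37 °C; CellTiter-Glo ATP luminescence. Norm: DMSO = 0, 100 uM tamoxifen = 100% inhibition. Hill-fit AC50.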

[2] = Cell Viability - N2a (AID 540); conditions: N2a mouse neuroblastoma cell viability; activity change, negative = cytotoxicity: at 92.2 µM (top of the series);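 note: plate controls were DMSO alone for no effect and tamoxifen control for full effect; nearly all actives have a fitted effect of over 45% in size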
In short: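 CellTiter-Glo ATP luminescence, read 20 min after reagent at room temperature, reported viability following 40 h compound treatment at 37 °C. N2a mouse neuroblastoma cells seeded 1500/well; Hill equation gave AC50.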

[3] = Cell Viability - SH-SY5Y (AID 544); conditions: SH-SY5Y neuroblastoma cell viability; viability change, negative = cytotoxic: at 92.2 µM (top of the series);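 note: cells exposed to compound for 40 hours; nearly all actives have a fitted effect of over 55% in size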; note: potency is the fitted concentration of half-maximal effect
In short: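 Cytotoxicity measured via ATP-dependent luciferase luminescence (CellTiter-Glo) following 40 h, 37 °C exposure of 1500 SH-SY5Y cells per well. Concentration-response data were fitted with the standard Hill equation to give AC50.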

[4] = Cellular Toxicity (caspase-3) SHSY5Y (AID 657); conditions: SH-SY5Y caspase-3 activation, DMSO zero, 10 µM staurosporine = 100%; series mostly up to 91.7 µM;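 note: cells exposed to compound for 16 hours at 37 °C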
In short: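 Luminescent caspase-3/7 readout (aminoluciferin release) in SH-SY5Y cells after 16 h compound exposure in complete medium. Activity scaled between DMSO basal and 10 uM staurosporine as 100%; concentration-response fitted to Hill equation for AC50.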

[5] = Cellular Toxicity (caspase-3) Mesangial (AID 660); conditions: mesangial cells, normalized: DMSO 0%, 100 µM tamoxifen 100%; series mostly up to 91.7 µM;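 note: combined caspase 3 and 7 activity read by Caspase-Glo luminescence; cells exposed to compound for 16 h before the caspase read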
In short: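 Caspase 3/7 activation measured by Caspase-Glo 3/7 luminescence (20 min, room temperature) following 16 h exposure of mesangial cells (1000/well); AC50 from Hill-equation fit, normalized to DMSO and 100 uM tamoxifen.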

[6] = Cellular Toxicity (caspase-3) H-4-II-E (AID 663); conditions: H-4-II-E rat hepatoma; Potency: caspase-3 activation; series mostly up to 92.2 µM;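 note: cells exposed to compound for 16 hr before readout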
In short: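 Caspase 3/7 activation measured by luminescent aminoluciferin substrate cleavage after 16 hr compound treatment of H-4-II-E cells in complete medium. Increase normalized between DMSO (basal) and 100 uM tamoxifen (100%); Hill-equation AC50 from concentration-response.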

[7] = Cellular Toxicity (caspase-3) NIH 3T3 (AID 666); conditions: NIH 3T3 caspase-3 activation, apoptosis/toxicity; series mostly up to 92.2 µM;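 note: caspase signal read after 16 h compound exposure; 0% = DMSO basal and 100% = 100 µM tamoxifen stimulation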
In short: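 Caspase-Glo 3/7 luminescence reported caspase activation in 1000 NIH 3T3 cells/well after 16 h compound exposure at 37 C. DMSO set basal and 100 uM tamoxifen set 100% stimulation; concentration-response modeled with the Hill equation for AC50.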

[8] = Cell Viability - LYMP2-001 (AID 921); conditions: LYMP2-001 lymphoblastoid cell viability; series mostly up to 92.2 µM;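 note: cells exposed to compound for 24 h at 37 °C; 0% = DMSO only and full inhibition = tetraoctylammonium bromide control wells; nearly all actives have a fitted effect of over 70% in size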
In short: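 CellTiter-Glo luminescence (intracellular ATP) after 24 hr compound exposure at 37 C, 2500 lymphoblastoid cells/well in complete medium. AC50 fitted with standard Hill equation; tetraoctylammonium bromide positive control.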

[9] = MultiTox-Fluor Cytotoxicity Assay - LYMP1-002 - Dead Cells (AID 960); conditions: LYMP1-002 lymphoblastoid cells, dead-cell protease fluorescence; series mostly up to 46.1 µM;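 note: 0% = DMSO and 100% = tetraoctylammonium bromide; nearly all actives have a fitted effect of over 60% in size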
In short: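 Dead-cell fluorescence (Ex/Em 485/520) after 16 h compound exposure at 37 C of LYMP1-002 lymphoblastoid cells in complete medium; AC50 by Hill equation, with data scaled between DMSO and 15 uM tetraoctylammonium bromide.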

[10] = Cell Viability - LYMP2-009 (AID 968); conditions: LYMP2-009 lymphoblastoid cell viability; series mostly up to 92.2 µM;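 note: cells exposed to compound for 24 h at 37 °C; 0% = DMSO alone and the full-kill end = tetraoctylammonium bromide at 92 µM; nearly all actives have a fitted effect of over 55% in size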
[11] = Cell Viability - LYMP2-006 (AID 978); conditions: LYMP2-006 lymphoblastoid cell viability, qHTS; series mostly up to 92.2 µM;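 note: cells exposed to compound for 24 hours; % is set by controls: 0 for no effect and ±100 for the full control effect; nearly all actives have a fitted effect of over 60% in size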
In short: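 qHTS, 1536-well; 2500 cells/well, 5 hr 37 C; cpd 24 hr 37 C; CellTiter-Glo 30 min RT; luminescence. Tetraoctylammonium bromide pos. ctrl. AC50 via Hill eqn.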

[12] = molecular target: Vitamin D3 receptor (Homo sapiens) (UniProt P11473); assay: qHTS assay for small molecule antagonists of vitamin D receptor signaling (AID 588541; calls by dose curve;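 note: receptor activated by calcitriol during compound treatment; % is set by controls: 0 for no effect and ±100 for the full control effect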); conditions: HEK293T VDR-UAS-bla, beta-lactamase ratio, antagonist mode; series mostly up to 76.7 µM
In short: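 Antagonist-mode beta-lactamase reporter assay: HEK293T VDR-UAS-bla cells were exposed to titrated compound alongside 1-alpha,25-dihydroxyvitamin D3 at 3 nM final for 16 h. Values were normalized to the 50 nM agonist control and DMSO basal, with IC50 and efficacy from Hill equation fits.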

[13] = qHTS assay for small molecule agonists of retinoid X receptor alpha signaling (AID 588544; calls by dose curve;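 for activation: 0% = DMSO basal wells and 100% = reference agonist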); conditions: HEK293T RXRa-UAS-bla, beta-lactamase reporter, 18 h; 530 nm emission
[14] = molecular target: Retinoic acid receptor RXR-alpha (Homo sapiens) (UniProt P19793); assay: as above; conditions: HEK293T RXRa-UAS-bla, beta-lactamase reporter, 18 h; series mostly up to 76.7 µM
[15] = molecular target: Thyroid hormone receptor beta (Homo sapiens) (UniProt P10828); assay: qHTS assay for small molecule antagonists of thyroid hormone receptor beta signaling (AID 588547; active = well fitted inhibition curve with a large enough effect in the signal ratio, with a control signal flat, not every such curve was filed as active; the % refers to the signal ratio;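 note: cells stimulated with 0.4 nM T3 agonist during compound exposure; % is set by controls: 0 for no effect and ±100 for the full control effect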); conditions: TR-UAS-bla HEK293, beta-lactamase ratio, antagonist mode, 18 h
In short: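 Inhibition of T3-driven (0.4nM final) beta-lactamase reporter activity was measured over 0.59 nM to 92 uM compound after 18 h at 37 C. The cells were GripTite HEK293 TR-UAS-bla in charcoal/dextran-stripped serum, with CCF4 ratio read-out and IC50 from Hill fits.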

[16] = qHTS assay for small molecule disruptors of the mitochondrial membrane potential - 1 hr assay (AID 651754; calls by dose curve; note: nearly all actives have a fitted effect of over 35% in size; note: potency is the fitted concentration of half-maximal effect); conditions: series mostly up to 92.2 µM
In short: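 Mitochondrial potential in living HepG2 cells after 1 hr compound treatment at 37C was read with Mito-MPS dye added for a further 30 min. Red aggregate and green monomer fluorescence were measured; loss of potential leaves dye as cytoplasmic monomers.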

[17] = qHTS assay for small molecule disruptors of the mitochondrial membrane potential - 5 hr assay (AID 651755; calls by dose curve; note: % is set by controls: 0 for no effect and ±100 for the full control effect; nearly all actives have a fitted effect of over 40% in size); conditions: JC-1-type ratio dye; series mostly up to 92.2 µM
In short: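 Membrane-potential dye readout: red aggregate (540 ex/590 em) versus green monomer (490 ex/535 em) fluorescence after 30 min dye loading, following 5 hr compound exposure at 37C of overnight-plated HepG2 cells.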

[18] = molecular target: Nuclear receptor ROR-gamma (Homo sapiens) (UniProt P51449); assay: qHTS assay for small molecule antagonists of the retinoid-related orphan receptor gamma (ROR-gamma) signaling pathway (AID 651802); conditions: ROR-gamma antagonist cell reporter assay; series mostly up to 92.2 µM;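 note: CHO cells with doxycycline-induced ROR-gamma expression; luciferase reporter luminescence driven by ROR response element; % is set by controls: 0 for no effect and ±100 for the full control effect; nearly all actives have a fitted effect of over 60% in size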
In short: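 Luminescence (One-Glo, 30 min RT) measured 16 h after compound addition and doxycycline induction at 37C. Reporter: RORE-luciferase under TET-inducible ROR-gamma in CHO cells.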

[19] = qHTS assay for small molecule agonists of the antioxidant response element (ARE) signaling pathway measured by Nrf2-dependant transcriptional activity - cell viability counter screen (AID 720653; active = well fitted curve in the direction sought with a large enough effect in the repeat runs; an effect the other way counts as inactive or inconclusive; note: % is set by controls: 0 for no effect and ±100 for the full control effect); conditions: ARE-bla HepG2 viability, CellTiter-Glo ATP luminescence, 16 h; stronger effect = lower value
In short: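 Cytotoxicity counter screen: intracellular ATP quantified by CellTiter-Glo luminescence in the same ARE-bla HepG2 plates, after 16 h compound exposure and a 2 h beta-lactamase substrate step.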

[20] = qHTS assay for cell viability of HEK293 cells (AID 743288); conditions: ATP luminescence (CellTiter-Glo), 18 h, stronger effect = lower value; note: % is set by controls: 0 for no effect and ±100 for the full control effect; nearly all actives have a fitted effect of over 50% in size
In short: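 ATP luminescence (CellTiter-Glo) reports metabolically competent cell number after parental HEK293 cells, 2,000/well, were treated with DMSO-dissolved compounds for 18 h at 37 C; reagent incubation 30 min, room temperature.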

Sequence of Vitamin D3 receptor (Homo sapiens) (P11473 whole entry, looked up): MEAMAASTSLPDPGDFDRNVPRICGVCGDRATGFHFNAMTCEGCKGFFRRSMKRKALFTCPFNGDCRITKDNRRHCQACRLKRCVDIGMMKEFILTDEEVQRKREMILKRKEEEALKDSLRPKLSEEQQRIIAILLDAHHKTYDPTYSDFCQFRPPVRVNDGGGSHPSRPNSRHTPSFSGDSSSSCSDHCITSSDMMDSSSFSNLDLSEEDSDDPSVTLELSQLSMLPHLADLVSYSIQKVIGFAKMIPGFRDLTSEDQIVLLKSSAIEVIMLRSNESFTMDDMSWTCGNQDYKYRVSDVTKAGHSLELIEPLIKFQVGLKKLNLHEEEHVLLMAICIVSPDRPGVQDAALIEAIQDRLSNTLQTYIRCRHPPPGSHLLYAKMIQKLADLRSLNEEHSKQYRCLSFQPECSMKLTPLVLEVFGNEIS
Sequence of Thyroid hormone receptor beta (Homo sapiens) (P10828 whole entry, looked up): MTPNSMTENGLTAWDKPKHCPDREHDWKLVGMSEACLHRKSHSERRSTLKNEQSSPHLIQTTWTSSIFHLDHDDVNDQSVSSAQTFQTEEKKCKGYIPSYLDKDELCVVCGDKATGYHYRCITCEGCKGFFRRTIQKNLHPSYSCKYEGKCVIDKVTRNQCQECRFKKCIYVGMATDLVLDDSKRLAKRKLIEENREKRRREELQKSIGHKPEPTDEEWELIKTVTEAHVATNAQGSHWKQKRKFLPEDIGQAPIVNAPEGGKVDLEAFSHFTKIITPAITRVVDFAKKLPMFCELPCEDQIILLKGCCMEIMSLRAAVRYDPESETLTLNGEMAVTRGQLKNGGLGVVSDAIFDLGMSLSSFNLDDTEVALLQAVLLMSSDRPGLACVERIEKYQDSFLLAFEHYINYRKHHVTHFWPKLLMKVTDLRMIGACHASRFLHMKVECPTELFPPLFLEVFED
Sequence of Nuclear receptor ROR-gamma (Homo sapiens) (P51449 whole entry, looked up): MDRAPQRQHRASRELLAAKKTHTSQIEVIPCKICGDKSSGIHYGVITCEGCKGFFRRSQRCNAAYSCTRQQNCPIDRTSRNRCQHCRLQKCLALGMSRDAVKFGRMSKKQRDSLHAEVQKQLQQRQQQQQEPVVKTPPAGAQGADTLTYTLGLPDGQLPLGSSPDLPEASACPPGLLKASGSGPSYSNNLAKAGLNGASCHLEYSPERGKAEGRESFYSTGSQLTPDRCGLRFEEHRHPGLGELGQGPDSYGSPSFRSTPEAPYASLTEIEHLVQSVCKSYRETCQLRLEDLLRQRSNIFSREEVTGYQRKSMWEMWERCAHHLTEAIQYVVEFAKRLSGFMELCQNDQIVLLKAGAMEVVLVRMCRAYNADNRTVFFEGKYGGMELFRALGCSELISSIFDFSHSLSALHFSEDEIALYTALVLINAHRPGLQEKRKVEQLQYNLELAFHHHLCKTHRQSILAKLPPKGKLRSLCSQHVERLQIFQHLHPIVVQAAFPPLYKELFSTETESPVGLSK
Sequence of Retinoic acid receptor RXR-alpha (Homo sapiens) (P19793 whole entry, looked up): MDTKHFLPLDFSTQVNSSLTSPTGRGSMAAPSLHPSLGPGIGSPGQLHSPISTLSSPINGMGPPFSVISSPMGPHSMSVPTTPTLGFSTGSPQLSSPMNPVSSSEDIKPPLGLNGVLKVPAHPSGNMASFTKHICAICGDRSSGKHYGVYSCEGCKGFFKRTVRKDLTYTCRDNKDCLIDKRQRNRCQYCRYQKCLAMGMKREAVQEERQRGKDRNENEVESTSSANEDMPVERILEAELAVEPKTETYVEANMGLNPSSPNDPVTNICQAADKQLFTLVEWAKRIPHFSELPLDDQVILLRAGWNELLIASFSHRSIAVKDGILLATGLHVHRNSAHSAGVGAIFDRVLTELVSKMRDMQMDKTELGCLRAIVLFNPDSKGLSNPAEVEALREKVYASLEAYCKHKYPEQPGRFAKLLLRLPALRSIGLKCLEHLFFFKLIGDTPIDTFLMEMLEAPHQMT

ClCc1ccccn1
inactive: Potency [1] > 92 µM | Potency [2] | Potency [3] | outcome [4] | outcome [5] | Potency [6] | Potency [7] | Potency [8] | Potency [9] | Potency [10] | Potency [11] | outcome [12] | outcome [14] | activity change % (negative = inhibition) [15] -1.68% | Potency [16] | Potency [17] | Potency [18] | max response [19] -0.496% and -9.53% | max response [20] 1.66% and -12.2%
-5.13% and -0.246%: max response [13]

CC(C)(OOC(C)(C)c1ccccc1)c1ccccc1
-7.49% and -13.6%: max response [13]
inactive: Potency [1] > 92 µM | Potency [2] | outcome [4] | outcome [5] | Potency [8] | Potency [9] | Potency [10] | Potency [11] | outcome [12] | outcome [14] | activity change % (negative = inhibition) [15] 6.91% | Potency [16] | Potency [17] | Potency [18] | max response [19] -15.2% and -2.58% | max response [20] -10.5% and -9.14%

Nc1cccc2ccccc12
inactive: Potency [1] > 92 µM | Potency [2] | Potency [3] | outcome [4] | Potency [6] | Potency [7] | Potency [9] | activity change % (negative = inhibition) [15] 1.61% | Potency [16] | Potency [17] | Potency [18] | max response [19] -19.6% | max response [20] -0.157%

CCN(N=O)C(N)=O
inactive: Potency [1] > 92 µM | Potency [2] | Potency [3] | outcome [4] | outcome [5] | Potency [6] | Potency [7] | Potency [8] | Potency [9] | Potency [10] | Potency [11] | outcome [12] | outcome [14] | activity change % (negative = inhibition) [15] 18.5% | Potency [16] | Potency [17] | Potency [18]
-12%: max response [13]

COc1cc(-c2ccc(N)c(OC)c2)ccc1N
active: Potency [16] 37.6 µM
8.08% and -9.67%: max response [13]
inactive: Potency [1] > 92 µM | Potency [2] | Potency [3] | outcome [4] | Potency [6] | Potency [7] | Potency [8] | Potency [9] | Potency [11] | outcome [12] | outcome [14] | activity change % (negative = inhibition) [15] 4.52% and 5.28% and -5.71% | Potency [18] | max response [19] 19% and 0.28% and -8.23% | max response [20] 15.2% and -15% and -5%

COP(=S)(OC)SCn1nnc2ccccc2c1=O
inactive: outcome [4] | outcome [5] | Potency [6] | Potency [7] | Potency [8] | Potency [9] | Potency [10] | Potency [11] | outcome [12] | activity change % (negative = inhibition) [15] 7.85% | Potency [18] | max response [19] -8.53% and -8.77% | max response [20] -22%
active: Potency [3] 15.8 µM

C/C=C/C=O
-18.6%: max response [13]
inactive: Potency [1] > 92 µM | Potency [2] | Potency [3] | outcome [4] | Potency [6] | Potency [7] | Potency [8] | Potency [9] | Potency [10] | Potency [11] | outcome [12] | outcome [14] | activity change % (negative = inhibition) [15] -1.85% | Potency [18] | max response [20] 5.69%
